Bioassay records from PubChem BioAssay.
M1 PAM parental: counter-screen for M1 PAMs: effect in parental CHO-K1 cells | 0.02% of 360,000 active | AID 602247 | activation, % at 3 µM | ATP EC20, Fluo-8 calcium fluorescence; 0% at ATP EC20, 100% at ATP max;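 active = activation above the run cutoff, the mean activation of all test compounds plus 3 SD, cut at about 40% in these data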;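 note: peak over basal fluorescence ratio in a 140 s read after ATP addition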
CHRM1 antagonist: blocks human M1 muscarinic receptor; AID 588852; 1.3% of 360,000 active; CHO-K1 hM1, Fluo-8 calcium fluorescence, ACh EC80 antagonist; inhibition, % at 3 µM;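 active = percent inhibition above its own plate's cutoff, namely the mean of that plate's compound wells plus 3 SD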;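 note: peak over basal fluorescence ratio during 140 s after agonist addition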
Target sequence (P11229 whole entry, looked up): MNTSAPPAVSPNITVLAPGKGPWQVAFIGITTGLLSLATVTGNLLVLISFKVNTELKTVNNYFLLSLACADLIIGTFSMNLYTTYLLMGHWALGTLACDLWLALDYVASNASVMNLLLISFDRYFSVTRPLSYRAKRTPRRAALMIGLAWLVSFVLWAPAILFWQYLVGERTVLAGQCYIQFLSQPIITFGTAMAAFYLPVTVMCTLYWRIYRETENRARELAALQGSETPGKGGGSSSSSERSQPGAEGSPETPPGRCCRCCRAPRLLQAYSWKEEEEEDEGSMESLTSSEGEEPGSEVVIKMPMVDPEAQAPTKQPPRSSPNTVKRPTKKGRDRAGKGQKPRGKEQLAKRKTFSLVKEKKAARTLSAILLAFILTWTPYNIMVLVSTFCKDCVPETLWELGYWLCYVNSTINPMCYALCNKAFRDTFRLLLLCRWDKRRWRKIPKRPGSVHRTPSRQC
CHO-K1 Ca ag: counter-screen for M1 agonists: effect in parental CHO-K1 cells; 0.48% of 360,000 active; activation, % at 3 µM; Fluo-8 calcium fluorescence; scaled to maximal ATP response, vehicle zero; AID 602248; in the data active = activation above about 15%;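 note: untransfected CHO-K1 host cells lacking M1 receptor as counterscreen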
M1 PAM: potentiates human M1 receptor response to acetylcholine. P11229. CHO-K1 hM1, Fluo-8 calcium fluorescence, ACh EC20; 0% = ACh EC20, 100% = maximal ACh. activation, % at 3 µM. 0.088% of 360,000 active. AID 588819; in the data active = activation above about 19%, passing the limit was not always enough
CHO-K1 Ca antag: nonselective inhibitor or artifact in parental CHO-K1 cells; ATP-induced calcium, Fluo-8 fluorescence; inhibition, % at 3 µM; 0.6% of 360,000 active;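 active = inhibition above a per-plate cutoff, the plate's mean sample inhibition plus 3 SD, cut at about 24% in these data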
M1 ag: agonists of human M1 muscarinic receptor; 0.33% of 360,000 active; activation, % at 3 µM; AID 588814; P11229; CHO-K1 hM1, Fluo-8 calcium fluorescence, agonist mode; 0% DMSO, 100% acetylcholine EC100;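 active = activation above the run's mean compound activation plus 3 SD, cut at about 16% in these data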;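 note: peak over basal fluorescence ratio within a 140 s kinetic read after compound addition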
Hits are given with their value; - = inactive; . = no result given. Shown are actives, neighbours in structure and some others; about 2.3% of the full set was active somewhere.

SMILES | M1 PAM parental | CHRM1 antagonist | CHO-K1 Ca ag | M1 PAM | CHO-K1 Ca antag | M1 ag
CCCCNC(=O)c1onc(CS(=O)(=O)c2ccccn2)c1C(=O)NCCCC | - | - | - | - | - | -
COc1ccc(CN2CCCC(C(=O)c3ccc(SC)cc3)C2)cc1Cn1cccn1 (centres undefined) | - | 88.3 | - | - | - | -
Cc1ccc(-c2nc(SCC(=O)NCC3CCCO3)c(-c3ccccc3)[nH]2)cc1 (centres undefined) | - | - | - | - | - | -
COc1cc(SC)ccc1C(=O)NCCc1c[nH]c2ccccc12 | - | - | - | - | - | -
CCCC1CC(C)(C(=O)CSc2n[nH]c(-c3ccccc3)n2)OC1=O (centres undefined) | - | 30 | - | - | - | -
CC1=C(C)CC(C(=O)NC2CCCC2)C(C(=O)O)C1 (centres undefined) | - | - | - | - | - | -
COc1ccc(C2=NN(C(=O)CSc3nc(=O)n4cc(C)ccc4n3)C(c3ccc(C)cc3)C2)cc1 (centres undefined) | - | - | - | - | - | -
CCOC(=O)C1CCN(C/C=C/c2ccccc2)CC1 | - | - | - | - | - | -
CCOc1ccccc1NC(=S)NCC1CCCO1 (centres undefined) | - | - | - | - | - | -
CC(CCC(C)C(C)(C)C)[C@@H]1CC[C@H]2C3C[C@H](OS(O)(=S)=S)[C@H]4C[C@H](OS(O)(=S)=S)[C@@H](OS(O)(=S)=S)C[C@]4(C)[C@H]3CC[C@]12C (stereo partly drawn) (tested in a mixture with another compound) | 46.2 | - | 23.6 | - | - | 36.6
CCn1c(P(C)(=O)O)nc2cc(NC(=O)c3ccccc3Cl)ccc21 | - | - | - | - | 24 | -
Cc1ccccc1-c1cc2nc(Oc3ccc4c(c3)OCO4)n(C)c(=O)c2s1 | - | - | - | - | - | -
Cc1ccc(-n2nc(C(=O)c3ccccc3)n3c(=O)cc(-c4ccccc4)nc23)cc1 | - | 37.3 | - | - | - | -
CC1=CC(C)(C)N(C(=O)CNC2CCCCC2)c2cc(C)ccc21 | - | 99 | - | - | - | -
COc1ccc(NC(=O)[C@@H]2[C@@H]3C(=O)N(C4CCCCC4)C(=O)[C@@H]3C3c4ccccc4C=CN32)cc1 (some centres undefined) | - | 25.2 | - | - | - | 65.1
CC[N+](C)(CC)CCOC(=O)C1c2ccccc2Oc2ccccc21 | - | 97 | - | - | - | -
S=C(c1ccc(-c2ccc(Cl)cc2)o1)N1CCCCC1 | - | - | - | - | - | -
CC(C)=CC(=O)N1CCC(n2nccc2NC(=O)CCc2ccccc2)CC1 | - | - | - | - | 40.0 | -
COc1cccc(CN(C)C(=O)Cn2cc(C)c(=O)[nH]c2=O)c1 | - | - | - | - | - | -
CN1C(=S)SC(C)(NO)C1(C)C (centres undefined) | - | - | - | 26.3 | - | -
CC1CCN(c2c(NCC3CCC(C(=O)N4CCCCC4)CC3)c(=O)c2=O)CC1 (centres undefined) | - | - | - | - | 28.1 | -
N#CC1=C(N)OC2=C(CCc3ccccc32)C1c1ccccc1Cl (centres undefined) | - | 44 | - | - | - | -
CCN(CC)S(=O)(=O)c1cccc(NC(=O)COC(=O)c2cc(=O)c3ccccc3o2)c1 | - | - | - | - | - | -
COc1ccc(C(CNC(=O)COc2ccccc2C)N2CCCCC2)cc1 (centres undefined) | - | - | - | - | - | -
CC12CCC(=O)C=C1CCCC2=O (centres undefined) | - | - | - | - | - | -
SMILES | M1 PAM parental | CHRM1 antagonist | CHO-K1 Ca ag | M1 PAM | CHO-K1 Ca antag | M1 ag
COc1ccccc1Nc1nc(N)nc(CN2CCN(Cc3ccc4c(c3)OCO4)CC2)n1 | - | - | - | - | - | -
O=C(NCCCN1CCCCC1)c1ccc2c(c1)NC(=O)c1ccccc1S2 | - | 42.8 | - | - | - | -
Cc1cc[n+](CC(=O)c2cc3ccccc3oc2=O)cc1 | - | 59.4 | - | - | - | -
CCCCCCCn1ccc(=N)cc1 | - | - | - | - | - | -
COc1ccc(COc2cc(-c3cccc(OC)c3)nc3ccc(NC(=O)c4ccc(C)cc4)cc23)cc1 | - | - | - | - | - | -
Cc1cc(C)cc(NC(=S)NCC2CCCO2)c1 (centres undefined) | - | 11.7 | - | - | - | -
CC(C)C[C@@H](CN1CCC[C@H]1CN1C(=O)C(=O)NC[C@@H]1Cc1ccccc1)N1C[C@H](Cc2ccc(O)cc2)N(CC2CCCCC2)C(=O)C1=O | - | . | - | . | - | .
COc1cc(N/C(=N/S(=O)(=O)c2ccccc2)c2ccccc2)ncn1 | - | - | - | - | 25 | -
O=C(NCCC(=O)N1CCN(c2ccccc2O)CC1)c1ccc(Br)cc1 | - | - | - | 22 | - | -
COc1ccc(S(=O)(=O)/N=C2/NC(=O)/C(=C\c3cc(OC)c(OC)cc3[N+](=O)[O-])S2)cc1 | - | - | - | - | - | -
O=C(COc1ccc(Cl)cc1)NCCS(=O)(=O)N1CCN(c2ccccc2F)CC1 | - | - | - | - | - | -
COc1ccc(C(O)(C(C)C)C(CN2CCOCC2)c2ccc(Cl)cc2)cc1 (centres undefined) | - | - | - | - | - | -
Cc1ccc(S(=O)(=O)N2C[C@H]3C(=O)C[C@@H](c4ccccc4F)N(S(=O)(=O)c4ccc(C)cc4)[C@H]3C[C@H]2c2ccccc2F)cc1 | - | - | - | - | 29 | -
Cc1ccc(C(=O)N2CCN(c3ccc([N+](=O)[O-])cc3)CC2)o1 | - | - | - | - | - | -
O=C(Nc1ccnn1C1CCN(Cc2cc(Cl)ccc2O)CC1)c1cccnc1 | - | 39.9 | - | - | - | -
O=C(COC(=O)c1ccc(F)cc1F)NC1CC1 | - | - | - | - | 30.3 | -
O=C(Cn1cc(COc2ccc(Br)cc2[N+](=O)[O-])nn1)c1ccc(O)cc1 | - | - | - | - | 25 | -
O=C(Nc1nnc(SCc2ccccc2)s1)C1=COCCO1 | - | - | - | - | - | -
O=C1CCCN1CCCNc1nc(NCc2cccs2)nc2ccsc12 | - | 67.7 | 55.8 | - | - | 68.7
COc1cccc(OC)c1OCCCCN1CCC(Cc2ccccc2)CC1 | - | 47 | - | - | - | -
COc1ccccc1N1CCN(C(=O)c2cc(S(=O)(=O)N3CCCCC3)ccc2C)CC1 | - | - | - | - | - | -
Cc1ccccc1NC1=NCC(c2ccc([N+](=O)[O-])cc2)S1 (centres undefined) | - | - | 19 | - | - | -
Clc1ccc2c(NCc3ccccc3)ccnc2c1 | - | - | 16.7 | - | - | -
CCN(CC(=O)Nc1ccc2c(c1)OCCO2)C(=O)/C=C/c1ccc(OC)cc1OC | - | - | - | - | - | -
COCC1CCCN(C(=O)c2cc(COc3ccc4ncccc4c3)on2)C1 (centres undefined) | - | 35 | - | - | 25 | -
CC(C)(CNC(=O)c1cccc(F)c1)CNC(=O)c1cccc(F)c1 | - | - | - | - | - | -
c1ccc(CN2CCC(Nc3nc(-c4cccs4)nc4ccccc34)CC2)cc1 | - | - | 16 | - | - | -
Cc1cc(C)cc(N(CC(=O)NCc2ccc(F)cc2)C(=O)c2snc(C(N)=O)c2N)c1 | - | - | - | - | - | 16.4
S=C(Nc1ccccc1Cl)NC1CCN(Cc2ccccc2)CC1 | - | - | - | - | - | -
